Each structure is given as a SMILES string. The campaign covered roughly 52,000 compounds. About 4,300 (8.3%) were called active. Many of the other results were omitted from the sample, so actives are more common in it than they were. Unmarked numbers belong to inactive results. Rule as the data show it: active = survival mostly below about 52% (no sharp cut-off); inactive = mostly above about 56%.

The assay deals with DeltatarO mutant. The experiment in a line: S. aureus survival, RN4220 and DeltatarO strains – OD600, teichoic acid synthesis inhibitors, primary screen (AID 463173). As to conditions: S. aureus RN4220 wild type/DeltatarO growth, OD600, 18 h, active compounds read low, screened at 18.75 µg/mL (by protocol).
Regarding `CCOc1ccccc1NC(=O)Nc1ccc2nc(N3CCN(C)CC3)cc(C)c2c1`, the survival was 75%.

As to `Cc1cccc(OCC(=O)Nc2ccc3nc(SCc4ccccc4)sc3c2)c1`, the survival was 112%.

For the compound `COCCCNS(=O)(=O)c1cc(-c2onc(C)c2C)ccc1OC`, the survival was 115%.

With `Cc1cccc(CNC(=O)CS(=O)(=O)c2cccc3nsnc23)c1`, the survival was 78%.

For `O=C(CCn1cccn1)NCc1ccc(Cl)cc1`, the survival was 73%.

Turning to `COc1ccc(S(=O)(=O)N(C)C2CCCCC2)cc1`, the survival is 85%.

As for `Cc1cc2nc(-c3cccc(NC(=O)c4cccc5ccccc45)c3)oc2cc1C`, the survival is 57%.

Take `O=S(=O)(Nc1c(F)cccc1F)c1ccc2c(c1)OCCO2`: the survival is 63%.

`CC(NC(=O)Nc1cc(Cl)ccc1Cl)c1c(-n2cccc2)sc2c1CCCC2` (stereo unspecified): the survival is 72%.

In the case of `O=C(Nc1ccc2nn(-c3ccc(Cl)cc3)nc2c1)c1cc2ccccc2o1`, the survival was 65%.

On to `Cc1ccc(-n2ncc3c(NC4CCCCCC4)ncnc32)cc1Cl`, for which the survival was 66%.

`COCCNC(=O)c1cnc2sc(N3CCC(C)CC3)nn2c1=O`: the survival is 86%.

With `Cc1ccc(CNc2nc3ccccc3n3c(C)nnc23)cc1`, the survival was 88%.

With `CCOc1ccc(C(=O)NCc2nc(-c3ccc(Cl)cc3)no2)cc1OCC`, the survival is 49%.

Take `CCN1CCN(CCC(=O)Nc2ccc(OC)cc2)CC1`: the survival was 97%.

As to `Cc1ccccc1OCC(=O)Nc1nnc(S(=O)(=O)N(C)c2ccccc2)s1`, the survival is 67%.

In the case of `COc1ccccc1CNC(=O)c1ccc2c(c1)N(Cc1cccc(Cl)c1)C(=O)c1ccccc1S2(=O)=O`, the survival was 37% (active).

`N#C/C(=C\c1ccc(-c2cccc(Cl)c2)o1)C(N)=O`: the survival was 99%.

On to `CCN1CCN(C(c2ccccc2)c2c(O)cc(C)n(CCOC)c2=O)CC1` (stereo unspecified), for which the survival is 84%.

Consider `Cc1cc(C)c2oc(-c3cc(NC(=O)Cc4ccccc4)ccc3Cl)nc2c1`, for which the survival was 31% (active).

As to `CCOC(=O)CC(NC(=O)Cn1nnc(-c2ccccc2F)n1)c1ccccc1Cl` (stereo unspecified), the survival is 77%.

For `O=C(NC(=O)c1cccc(F)c1)Nc1ccc(-c2cc(C(F)(F)F)nn2-c2ccccc2)cc1`, the survival is 157%.

Take `Cc1ccccc1Cn1c(CN2CCC(C(=O)NCCN(C)C)CC2)cc2ccccc21`: the survival was 112%.

Consider `Cc1ccc(NC(=O)CCS(=O)(=O)c2cccc3nonc23)cc1Cl`, for which the survival was 71%.

Turning to `CCOC(=O)C1CCN(C(=O)c2ccc3c(=O)n4nc(Nc5cc(C)ccc5C)sc4nc3c2)CC1`, the survival was 84%.

As for `CCCc1nn2c(=O)cc(COC(=O)c3ccc(NC(=O)COc4ccc(F)cc4)cc3)nc2s1`, the survival is 37% (active).

On to `CCc1ccc(-n2c(=O)c3c4c(sc3n(CC(=O)N3CCC(C)CC3)c2=O)CCC4)cc1`, for which the survival is 83%.

With `Cc1ccc(N2CNC(=O)c3c(C)cc(C)nc32)cc1`, the survival is 74%.

Consider `CCc1ccc2oc(-c3ccc(NC(=O)c4ccc(OC)c(Br)c4)cc3)nc2c1`, for which the survival was 60%.

For the compound `Cc1cc(C)nc(NC(N)=NC(C)c2ccccc2)n1` (stereo unspecified), the survival was 20% (active).

`Cc1nn(-c2ccccc2)c(OC(=O)c2ccccc2)c1S(=O)(=O)c1ccccc1`: the survival was 81%.

With `NC(Cc1c[nH]c2ccccc12)C(=O)NCc1ccccc1` (stereo unspecified), the survival is 92%.

Regarding `Fc1ccccc1OCc1nc(-c2ccc(-n3cccc3)cc2)no1`, the survival was 75%.

Consider `CN1CCN(C(=O)c2cnn(-c3ccc(F)cc3F)c2C2CCN(C(=O)OC(C)(C)C)CC2)CC1`, for which the survival is 80%.

As to `CCc1cccc(C)c1NC(=O)c1ccc2c(c1)CCN2S(=O)(=O)c1ccc(Cl)cc1`, the survival was 67%.

Regarding `Cc1c(NC(=O)c2ccc(OC(C)C)cc2)cccc1-c1nc2ncccc2o1`, the survival was 47%.

As for `Cc1ccc2[nH]cc(C(c3ccccc3)c3ccc(C)s3)c2c1` (stereo unspecified), the survival was 25% (active).

On to `CCc1cccc(NC(=O)CCNS(=O)(=O)c2cccc3nonc23)c1`, for which the survival is 97%.

For the compound `CC1=C(C(=O)Nc2ccc(C)cc2C)C(c2ccc(Br)cc2)n2ncc(C(=O)Nc3cccc(C)c3)c2N1` (stereo unspecified), the survival is 128%.

For `COc1cccc(Nc2cc(C)nc3ccccc23)c1`, the survival was 109%.

Consider `CCOC(=O)c1cnc2c(ccc3ccccc32)c1Nc1ccc(OC)cc1OC`, for which the survival is 8% (active).

Turning to `Cc1oc(-c2cccc(Cl)c2)nc1CSc1nncn2c1cc1occc12`, the survival is 103%.

Take `COCCCNC(=O)CSc1nc2nc(C)c(Cc3ccccc3Cl)c(C)n2n1`: the survival is 61%.

For the compound `COc1ccc(NC(=O)c2oc3ccccc3c2NC(=O)C23CC4CC(CC(C4)C2)C3)cc1`, the survival is 80%.

Turning to `CC(C)C1C(=O)Nc2ccc(S(=O)(=O)NCCc3ccc(Cl)cc3)cc21` (stereo unspecified), the survival is 77%.

For `Cc1ccc(CN2CCC(CNc3ncnc4onc(-c5ccc(F)cc5)c34)CC2)cc1`, the survival was -2% (active).

For the compound `Cc1ccc(OCC(=O)Nc2ccc3nc(SCC(=O)N4CCOCC4)sc3c2)cc1`, the survival was 86%.

With `COc1nc(N2CCCCCC2)nc(N2CCCCCC2)n1`, the survival was 66%.

For the compound `O=C(CCS(=O)(=O)c1cc2c(cc1Cl)NC(=O)CO2)NCc1ccccc1`, the survival is 106%.

Take `Cc1ccc(Cn2c(=O)n(CCCCC(=O)NCc3ccccc3Cl)c(=O)c3ccccc32)cc1`: the survival is 102%.

For the compound `Cc1cccc(C)c1OCCSc1nc2ccccc2n1CC(=O)O`, the survival was 83%.

As for `CCOc1ccc(NC(=O)CC2C(=O)N(c3ccc(C)cc3)C(=O)N2C2CCCCC2)cc1` (stereo unspecified), the survival was 64%.

Turning to `COC(=O)c1ccc(Nc2nc(-c3ccc(C)cc3)nc3ccccc23)cc1`, the survival was 9% (active).

Take `Cc1cc2oc(C(=O)Nc3sc4c(c3C(=O)NCC3CCCO3)CCC4)cc(=O)c2cc1C` (stereo unspecified): the survival was 36% (active).

Take `O=C(Nc1c(C(=O)Nc2cccc(C(F)(F)F)c2)oc2ccccc12)c1cc(=O)c2ccccc2o1`: the survival is 78%.

For the compound `Cc1cccc(C)c1-n1ncc(C(=O)NCCCN2CCC(C)CC2)c1C1CCN(C(=O)OC(C)(C)C)CC1`, the survival is 91%.

With `CCOc1ccc(CNC(=O)CSc2c3c(nc4ccc(Cl)cc24)CCCC3)cc1`, the survival is 70%.

On to `COc1cc(OC)cc(-c2cc3nc(-c4ccccc4)cc(N4CCN(c5ccccc5)CC4)n3n2)c1`, for which the survival was 101%.

For `Cc1nn(CCC(=O)Nc2cccc(C#N)c2)c(C)c1S(=O)(=O)N1CCC(C)CC1`, the survival was 89%.

Turning to `CCc1cc2c(cc3c(=O)n(CC(=O)N4CCC(C)CC4)nc(CC)n32)s1`, the survival is 41% (active).

Regarding `CCOC(=O)c1ccc(N2C(=O)c3n[nH]c(-c4ccco4)c3C2c2ccc(O)cc2)cc1` (stereo unspecified), the survival is 40%.

As to `Cc1ccc(N2C(=O)C(CC(=O)Nc3ccccc3)N(CCC3=CCCCC3)C2=O)cc1` (stereo unspecified), the survival is 67%.

In the case of `CC(=O)Nc1ccc2nc3c(=O)[nH]c(=O)[nH]c3nc2c1`, the survival is 72%.

Regarding `Cc1ccc(C(=O)Nc2nnc(S(=O)(=O)N(C)Cc3ccco3)s2)cc1`, the survival is 39% (active).

For `CCC(Sc1nncn2c1cc1oc(C)cc12)C(=O)Nc1ccc(F)cc1` (stereo unspecified), the survival is 54%.

Take `CC(C(=O)Nc1cccc(C#N)c1)n1nc(-c2ccccc2)c2c(c1=O)CCCC2` (stereo unspecified): the survival was 20% (active).

The values above are taken from PubChem BioAssay AID463173 (ICCB-Longwood Screening Facility, Harvard Medical School, 2010).
